# Assay outcomes deposited in PubChem by National Center for Advancing Translational Sciences (NCATS).
# SMN2 splice up: enhancers of SMN2 splice variant expression | Potency, µM (top dose mostly 46.1 µM), inactives show at the highest dose activity change, positive = activation, usual class: activators | HEK293 SMN2-luciferase splicing reporter, luminescence, 30-36 h | 210,000 compounds, 2.8% hits; further: % of control where 0% means no effect; nearly all actives have a fitted effect of over 55% in size
#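 HEK293 cells carry an SMN2 […]–luciferase reporter in which exon 7 inclusion puts luciferase in frame. Cells were plated 10-12 h before compound addition, then incubated 30-36 h at 37C. ONE-Glo luminescence was read; sodium butyrate at 4.5 mM final served as control.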
# Rab9 prom act: activators of Rab9 promoter; Huh7 Rab9 promoter-luciferase reporter, luminescence, 24 h; Potency, µM (series often up to 9.22 µM), for the others: top-dose activation, negative = inhibition, usual class: activators; 320,000 compounds, 2.8% hits; further: % of control where 0% means no effect; nearly all actives have a fitted effect of over 60% in size
#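 Luminescence from Amplite-detected luciferase (10 minutes, ambient) reports Rab9 promoter activation. Before that, stable Rab9-luciferase Huh7 cells (1500/well, reduced-serum OP-MEM I plus 10% FBS) were exposed to compound for 24 hours at 37C.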
# FLuc counter: counter-screen for miR-21 project: firefly luciferase inhibitors or activators | P08659 | purified FLuc, Km substrates, luminescence inhibition | Potency, µM (series often up to 57.5 µM), inactives show at the top dose activity change, negative = inhibition, usual class: inhibitors | 360,000 compounds, 6.9% hits | AID 588342;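 further: plate controls were vehicle for no effect and reference inhibitor for full effect; nearly all actives have a fitted effect of over 55% in size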
# Target sequence (P08659 whole entry, looked up): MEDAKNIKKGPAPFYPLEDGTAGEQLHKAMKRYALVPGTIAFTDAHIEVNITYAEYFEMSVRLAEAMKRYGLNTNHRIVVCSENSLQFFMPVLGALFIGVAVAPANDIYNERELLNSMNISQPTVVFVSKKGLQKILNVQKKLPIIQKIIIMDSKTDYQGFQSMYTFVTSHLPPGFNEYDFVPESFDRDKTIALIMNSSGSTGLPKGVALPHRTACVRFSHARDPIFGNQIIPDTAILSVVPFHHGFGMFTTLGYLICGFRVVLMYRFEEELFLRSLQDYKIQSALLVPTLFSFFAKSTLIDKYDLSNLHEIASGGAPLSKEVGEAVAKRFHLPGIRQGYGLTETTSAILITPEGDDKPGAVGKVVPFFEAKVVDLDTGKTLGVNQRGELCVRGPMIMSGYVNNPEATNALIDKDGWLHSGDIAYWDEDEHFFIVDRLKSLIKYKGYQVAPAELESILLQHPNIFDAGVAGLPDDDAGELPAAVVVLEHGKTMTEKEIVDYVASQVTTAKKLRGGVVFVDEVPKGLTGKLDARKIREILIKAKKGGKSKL
#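 Purified P. pyralis luciferase, 10 nM final, with Km-level 10 uM D-luciferin and 10 uM ATP in 50 mM Tris acetate pH 7.5, 10 mM Mg acetate, 0.01% Tween-20, 0.05% BSA; 6-point qHTS titration about 60 µM downward; luminescence read.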
# NPC1 prom act: activates the NPC1 promoter; Huh7 NPC1 promoter luciferase reporter, 24 h; 320,000 compounds, 2.4% hits; AID 485313; Potency, µM (top dose mostly 9.22 µM), without a hit: at the top dose activation, usual class: activators; further: % of control where 0% means no effect; nearly all actives have a fitted effect of over 60% in size
#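 Quantitative HTS used a cell-based reporter: Huh7 cells stably bearing the NPC1 promoter upstream of luciferase were treated with compounds for 24 h, and promoter activation was read as luminescence.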
# Luc counter: blocks Kinase-Glo luciferase, a counter-screen artifact; Kinase-Glo luciferase, ATP luminescence, 8 min; Potency, µM (top dose mostly 38.3 µM), for inactives: at the top dose activity change, negative = inhibition, actives largely listed as inhibitors; Q27757; 200,000 compounds, 0.28% hits; further: on the % scale 0 is the no-effect control and ±100 the full control effect; nearly all actives have a fitted effect of over 60% in size
#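 Kinase-Glo luciferase light output from ATP and luciferin was measured with 10 uM ATP, within the enzyme's linear range. Buffer: 50 mM imidazole pH 7.2, 50 mM KCl, 7 mM MgCl2, 0.01% Tween 20, 0.05% BSA; luminescence read after 8 min at ambient temperature.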
# * = called active by the depositor; ? = inconclusive; . = not tested or not shown; ! = not confirmed by another sample; [ ] = remark or other dose. Most compounds without a hit are left out; they make up all but 7.3% or so of the library. The call rests on the fitted dose curve; in most records, active means well fitted curve in the direction sought with a large enough effect; inconclusive means small, poorly fitted or top-dose-only effect, or another doubt; inactive means no such curve, though single readings can be large; an effect the other way counts as inactive or inconclusive. Potency means the concentration at half of the fitted maximal effect.
SMILES,SMN2 splice up,Rab9 prom act,FLuc counter,NPC1 prom act,Luc counter
O=C(CSc1ncnc2ccccc12)c1cccs1,.,0.447µM*,1.51µM*,1.78µM*,-15.8%
CC1CCN(C(=O)c2cc(-c3ccccc3O)on2)CC1,?,3.16µM*,2.69µM*,2.51µM*,3.3%
COc1cccc(OCc2cc(C(=O)N(C)Cc3nccn3C)no2)c1,.,1.78µM*,19µM*,2.82µM*,.
Oc1[nH]c(N=C2N=c3ccccc3=N2)c2ccccc12,.,?,1.35µM*,3.16µM*,.
CCCCNC(=O)CN1CCN(c2ccc(NC(=O)c3ccc(OC)cc3)cc2C(=O)O)CC1,.,.,-2.5%,.,.
CC(C)C(=O)Nc1ccc(-c2nc3cccnc3o2)cc1,4.47µM*,0.501µM*,2.69µM*,0.562µM*,-1.3%
COc1ccc(-c2nc3cc(C(C)C)ccc3o2)cc1NC(=O)c1ccccc1[N+](=O)[O-],-1.1%,.,2.69µM*,.,.
CCOC(=O)c1ccc(NC(=O)CCn2c(=O)c3cccn3c3ccccc32)cc1,.,.,-4.9%,.,.
O=c1c2cc3c(cc2n(Cc2ccc(Cl)cc2)c(=O)n1Cc1nc(-c2ccccc2)no1)OCO3,.,.,-4.7%,.,.
COc1ccc(-n2nc3c(N4CCC(C(=O)NCc5cccc(F)c5)CC4)nnc(C)c3c2C)cc1,.,.,-8.5%,.,.
O=C(NCC1CCCO1)c1ccccc1-c1nc(-c2ccc(F)cc2)no1 (stereo not given),-41.7%,-1.4%,?,0.9%,-4.2%
CC1CN(C(=O)CSc2nnc(NC(=O)NC(C)(C)C)s2)CC(C)O1 (stereo not given),.,-3.7%,23.9µM*,-0.6%,.
Cc1onc(-c2ccccc2Cl)c1-c1nc(-c2ccccn2)no1,-9.9%,0.4%,-8.3%,-2.8%,-2.5%
O=C(NCc1cccs1)c1cc2c(s1)CCCC2,11.2µM*,?,12µM*,?,-6.6%
O=C(Nc1cccc2ccccc12)/C(Cl)=C/c1ccccc1,10.1%,6.8%,12µM*,1.8%,7.4%
Cc1nn2c(COc3ccc(NC(=O)c4ccccc4Cl)cc3)nnc2c2ccccc12,19.1%,1.6%,6.01µM*,-2.8%,-3.0%
COc1ccc(-c2[nH]c(-c3ccccc3)nc2SCC(=O)Nc2ccc3c(c2)OCO3)cc1,0.8%,.,-17.2%,.,.
CCOc1ccc(/C=C2\SC(=S)N(CCC(=O)Nc3cccc(C(=O)O)c3)C2=O)cc1,.,?,2.13µM*,28.8%,.
Cc1nn(CCC(=O)NC(C)C)c(=O)c2nn(-c3ccccc3)c(C)c12,.,.,-5.7%,.,.
Cc1sc2ncn(/N=C/c3ccco3)c(=O)c2c1C,.,?,10.7µM*,26.6%,.
COc1ccc(Nc2cc(C)c3cc([N+](=O)[O-])ccc3n2)cc1,.,-5.6%,16.9µM*,-6.8%,.
CCOc1ccc(/C=C2\SC(=S)N(C(C(=O)O)c3ccccc3)C2=O)cc1OC (stereo not given),.,-11.2%,19µM*,-0.8%,.
CC(=O)Nc1ccc(N/C=C/C(=O)c2ccc(C)cc2)cc1,.,19.7%,-18.7%,?,.
CCOc1ccc2nc(N=NC3=C(O)CC(C)(C)CC3=O)sc2c1,-61.8%,-34.9%,?,17.5%,-11.1%
COc1ccc(Cl)cc1NC(=O)Cn1cc2c(n1)CCC(C)C2 (stereo not given),-6.2%,.,-2.2%,.,.
SMILES,SMN2 splice up,Rab9 prom act,FLuc counter,NPC1 prom act,Luc counter
COc1ccc(C2CC(c3ccc4ccccc4c3)=NN2C(=O)COC(=O)C2CCC(=O)N2)cc1 (stereo not given),14.1µM*,1.12µM*,23.9µM*,1.58µM*,0.1%
O=C(CN1C(=O)c2ccccc2S1(=O)=O)c1ccc2c(c1)OCCCO2,.,-53.8%,2.13µM*,-40.5%,.
COC(=O)c1cnc(NCc2ccc(F)cc2)c2ccccc12,.,.,-10.9%,.,.
CCOC(=O)c1c(NC(=O)c2ccco2)sc2c1CCCCC2,26.2%,-6.9%,16.9µM*,9.1%,4.0%
COC(=O)Cn1c(=O)cnc2ccccc21,-6.5%,-3.8%,0.0%,-1.3%,1.8%
COc1ccc(CNC(=O)C2CCN(S(=O)(=O)c3cccc4nonc34)CC2)cc1OC,.,.,0.5%,.,.
Cc1cccc(C(=O)Nc2cccnc2Cl)c1,.,9.0%,?,1.9%,.
CCN(CC)S(=O)(=O)c1ccc2c(c1)N(CC(=O)N1CCN(c3cccc(C)c3C)CC1)C(=O)CO2,.,.,2.1%,.,.
COc1ccc(CC(=O)Nc2cc(C)on2)cc1,11.9%,1.0%,-6.2%,-5.1%,0.8%
O=C(NNC(=O)c1cccs1)c1cccc(F)c1,.,12.8%,-7.2%,-1.4%,.
Cc1cccc2nc(CSc3nnc(N)s3)cn12,.,24.3%,-13.7%,13.0%,.
O=C(Nc1cc(Cl)cc(Cl)c1)c1ccc(F)c(S(=O)(=O)N2CCc3ccccc32)c1,.,.,-5.8%,.,.
CN(C)C(=O)CSc1ncccc1-c1nc2ccccc2[nH]1,.,9.1%,?,8.9%,.
COc1ccc2nc(/C=N/NC(=O)CCCCCNC(=O)OC(C)(C)C)ccc2c1,.,3.98µM*,10.7µM*,3.16µM*,.
CCOc1ccc(C(=O)Nc2cccc(C(=O)O)c2)cc1Cl,0.562µM*,?,0.239µM*,?,-6.1%
CCOC(=O)c1c(S(=O)(=O)NCC(=O)Nc2ccc(F)cc2C)c(C)n(C)c1C,.,.,-1.5%,.,.
CCOC(=O)CSc1nc(N)c(C(=O)Nc2ccc(N(C)C)cc2)s1,-4.5%,-7.2%,8.49µM*,-0.1%,11.0%
Cc1ccc(/C=C/C(=O)N2CCCC(C)C2)cc1 (stereo not given),1.12µM*,2.24µM*,3.01µM*,1.26µM*,-4.1%
COCCNC(=S)N/N=C/c1ccc2c(c1)OCCO2,19.7%,7.9%,?,9.3%,-0.8%
COc1ccc(/C(C)=N/NC(=O)c2ccccc2OCc2ccccc2)c(OC)c1,12.6µM*,?,19µM*,?,-5.1%
CCOC(=O)c1nnn(CC(=O)N2N=C(c3ccccc3)CC2c2ccccc2)c1C(=O)OCC (stereo not given),-20.9%,-3.7%,2.4%,-1.0%,6.2%
O=C(NC1(C(F)(F)F)C(=O)Nc2c1c(=O)[nH]c(=O)n2-c1ccccc1)c1ccccc1Cl (stereo not given),.,.,-3.5%,.,.
Cc1ccc(-n2nc3cc(C)c(N)cc3n2)cc1,1.41µM*,1.12µM*,0.269µM*,3.98µM*,-9.4%
O=[N+]([O-])c1nn(-c2ccc3c(c2)OCCO3)n(O)c1=NCc1ccc(F)cc1,3.98µM*,3.55µM*,4.26µM*,?,-13.6%
CC(=O)Nc1ccc(NC(=O)c2oc3cc(C)c(C)cc3c2C)cc1,-15.4%,-4.7%,-4.5%,-0.8%,1.9%
SMILES,SMN2 splice up,Rab9 prom act,FLuc counter,NPC1 prom act,Luc counter
CN(C)c1ccc(/C=N\NC(=S)SCN2C(=O)C3CCC(C)(C2=O)C3(C)C)cc1 (stereo not given),-8.4%,10.1%,8.49µM*,4.1%,1.7%
CCOC(=O)/C=C(\C)N1N=C(c2ccccc2)CC1c1ccccc1 (stereo not given),?,?,16.9µM*,7.9%,-10.9%
CCOc1ccc(N2Cc3ncccc3C2=O)cc1,10µM*,2.51µM*,13.5µM*,3.16µM*,?
CCc1cccc(N=c2c([N+](=O)[O-])nn(-c3ccc4c(c3)OCCO4)n2O)c1,-20.1%,-14.6%,?,-29.4%,2.2%
Cc1ccc(C(=O)OCC(=O)c2c[nH]c3ccccc23)cc1NC(=O)c1ccco1,-3.9%,?,?,6.9%,0.1%
CCOc1ccc2ncc3c(-c4ccccc4)nn(CC(=O)Nc4cccc(F)c4)c3c2c1,.,.,-1.0%,.,.
CC(C)NC(=O)c1cc(-c2cccs2)on1,12.6µM*,2.82µM*,15.1µM*,3.16µM*,-4.1%
CSc1ccccc1NC(=O)Nc1ccc(Cl)cc1,-30.7%,?,10.7µM*,?,-1.9%
